Screens as filed in PubChem BioAssay.
Shown are actives, neighbours in structure and some others; about 11% of the full set was active somewhere.
HEK293 tox = cytotoxic compounds in HEK 293 cells; HEK 293 viability, ATP luminescence (CellTiter-Glo), 48-72 h; Potency, µM (doses to about 115 µM), for the others: top-dose activity change, negative = cytotoxicity, usual class: inhibitors; 94,000 compounds, 6.6% hits; AID 1345083; also: % is scaled to controls: 0 for no effect and ±100 for the full control effect; nearly all actives have a fitted effect of over 60% in size
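Read-out: CellTiter-Glo ATP luminescence. Cells: HEK 293, 250 cells/well. Exposure: 48 or 72 hr, 37 degree Celsius.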
hNpr1 antagonist = human Npr1 receptor antagonism; P16066; HEK293 hNpr1 GloSensor cGMP, ANP-stimulated luminescence; Potency, µM (series often up to 46.3 µM), for inactives: at the highest dose activity change, negative = inhibition, hits mostly inhibitors; 76,000 compounds, 1.6% hits; calls by dose curve; also: % is scaled to controls: 0 for no effect and ±100 for the full control effect; nearly all actives have a fitted effect of over 60% in size
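Compound pre-incubated 30 min at room temperature on GloSensor-loaded HEK293 cells stably carrying hNpr1 and the pGS-40F cGMP biosensor. Stimulation uses hNppA at 0.1 nM final; luminescence is taken at baseline and 20 min post-agonist.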
FLuc inh-1 = inhibitors of firefly (Photinus pyralis) luciferase | purified P. pyralis luciferase, luminescence, biochemical | Potency, µM (highest dose often 115 µM), hits mostly inhibitors | 76,000 compounds, 2.5% hits; also: % is scaled to controls: 0 for no effect and ±100 for the full control effect; nearly all actives have a fitted effect of over 65% in size
Target sequence (P08659 whole entry, looked up): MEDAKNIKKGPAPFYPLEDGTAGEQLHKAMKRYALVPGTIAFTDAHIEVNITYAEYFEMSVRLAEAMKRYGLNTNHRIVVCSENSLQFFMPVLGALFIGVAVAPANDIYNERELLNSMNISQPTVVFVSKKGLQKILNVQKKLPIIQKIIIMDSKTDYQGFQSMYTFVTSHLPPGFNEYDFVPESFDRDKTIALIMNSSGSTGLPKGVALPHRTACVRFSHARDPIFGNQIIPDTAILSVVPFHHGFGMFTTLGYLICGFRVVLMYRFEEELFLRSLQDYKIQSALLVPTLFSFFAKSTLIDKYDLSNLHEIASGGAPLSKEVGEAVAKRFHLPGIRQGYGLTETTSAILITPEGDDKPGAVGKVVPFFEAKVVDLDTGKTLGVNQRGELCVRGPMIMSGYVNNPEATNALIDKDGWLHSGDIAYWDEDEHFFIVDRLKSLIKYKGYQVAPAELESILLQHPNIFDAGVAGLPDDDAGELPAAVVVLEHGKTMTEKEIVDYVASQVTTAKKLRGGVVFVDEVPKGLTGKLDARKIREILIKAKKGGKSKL
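Purified 10nM P. pyralis luciferase with 10uM D-luciferin and 10uM ATP in 50mM Tris acetate pH 7.5, 10mM Mg acetate, 0.01% Tween-20, 0.05% BSA. qHTS titration; luminescence read by CCD imager.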
3T3 cytotox = NIH 3T3 cell cytotoxicity | NIH 3T3 viability, CellTiter-Glo ATP luminescence, 48-72 h | 94,000 compounds, 4.3% hits | AID 1345082 | Potency, µM (doses to about 96.7 µM), for the others: top-dose activity change, negative = cytotoxicity, usual class: inhibitors; also: % is scaled to controls: 0 for no effect and ±100 for the full control effect; nearly all actives have a fitted effect of over 55% in size
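First NIH 3T3 cells are plated at 400 cells/well; next compound is pinned in; then plates incubate 48 or 72 hr at 37 °C; finally CellTiter-Glo is added and luminescence read after 10 min.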
FLuc SDR -ATP = firefly luciferase binding stabilization, ATP absent. shares compounds with FLuc inh-1. Purified FLuc-C-HiBiT, Nano-Glo HiBiT luminescence, no ATP. Potency, µM (series often up to 32.7 µM), without a hit: at the top dose activation (signal gain), usual class: activators. 1,300 compounds, 7.8% hits. AID 1963318; also: nearly all actives have a fitted effect of over 55% in size
FLuc SDR ATP = firefly luciferase binding stabilization, ATP added. shares compounds with FLuc inh-1. purified FLuc-C-HiBiT + ATP, HiBiT complementation luminescence. Potency, µM (highest dose often 32.7 µM), inactives show at the top dose activation (gain of signal), usual class: activators. 1,300 compounds, 8.7% hits;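 also: signal reports ligand binding via conformational change of the enzyme rather than luciferase catalysis; % of control where 0% means no effect; nearly all actives have a fitted effect of over 55% in size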
FLuc inh-2 = firefly luciferase enzyme inhibition. shares compounds with FLuc inh-1. purified FLuc-C-HiBiT enzyme, luciferin luminescence. Potency, µM (doses to about 32.7 µM), inactives show top-dose activity change, negative = inhibition, usual class: inhibitors. 1,300 compounds, 42% hits. AID 1963320; also: % is scaled to controls: 0 for no effect and ±100 for the full control effect; nearly all actives have a fitted effect of over 70% in size
The depositor's hits bear a star; i = inactive; ? = inconclusive; nt = no result given; [ ] = dose if it differs, or a comment. Unless noted, calls follow the shape of the dose curve; as a rule, active = well fitted curve in the direction sought with a large enough effect; inconclusive = small, poorly fitted or top-dose-only effect, or another doubt; inactive = no such curve, though single readings can be large; an effect the other way counts as inactive or inconclusive. Potency is read from the fitted curve at half-maximal effect.

SMILES	HEK293 tox	hNpr1 antagonist	FLuc inh-1	3T3 cytotox	FLuc SDR -ATP	FLuc SDR ATP	FLuc inh-2
Cc1ccc2oc(-c3ccc(C)c(NC(=O)/C=C/c4ccc(Cl)cc4)c3)nc2c1	nt	nt	nt	nt	22%	15%	?
O=C(NCc1ccccn1)C1CCN(Cc2ccccc2-c2cccnc2)CC1	-19%	nt	nt	-25%	nt	nt	nt
Cc1cc2c(c(-c3nc4ccccc4s3)c1)OC(CNC(=O)c1occc1C)C2 (centres undefined)	nt	nt	nt	nt	15%	12%	?
CCc1ccc2oc(-c3cccc(NC(=O)c4cc5ccccc5o4)c3)nc2c1	nt	nt	nt	nt	21%	18%	?
O=C(O)C1(Oc2ccc3ccccc3c2)CCN(c2ncnc3nc[nH]c23)CC1	-15%	14%	i	-2%	11%	12%	-12%
Cn1ccc2c(C(=O)NCc3cccnc3)nc(-c3ccc(N4CCOCC4)cc3)cc21	112µM*	-11%[70.6 µM]	14µM*	?	15%[49.3 µM]	11%[49.3 µM]	?
CC(C)c1ccc(NC(=O)O[C@@H]2CO[C@H]3[C@@H]2OC[C@@H]3NS(=O)(=O)c2cccs2)cc1	?	0%	11µM*	?	16%	10%	?
CN(C(=O)c1ccc(Cl)nc1)C1CCc2ccccc21 (centres undefined)	?	-4%[70.6 µM]	i	-20%[138 µM]	nt	nt	nt
O=c1cc(-c2ccncc2)oc2c(-c3ccccc3F)nccc12	?	12%[70.6 µM]	i	?	nt	nt	nt
COc1ccc(Br)cc1C(=O)Nc1nc2ccc(F)cc2s1	nt	nt	nt	nt	16%	11%	-8%
COc1ccc(-c2cc(C[C@@H]3C[C@H](NC(=O)c4ccccc4)C3(C)C)no2)cc1	?	?	i	?	nt	nt	nt
O=C(c1cccs1)N1CCCN(c2cc(-c3ccc(F)cc3)[nH]n2)CC1	?	-10%	i	-12%	nt	nt	nt
CCOC(=O)c1cccc(NC(=O)CCc2c(C)nc3cc(-c4ccc(Cl)cc4)nn3c2C)c1	nt	nt	nt	nt	13%	?	8.8µM*
CCc1ccc(CNC(=O)C2CCCN(c3nn4cc(-c5ccc(F)cc5)nc4s3)C2)cc1 (centres undefined)	nt	nt	nt	nt	12%	15%	-20%
O=C(NCc1nnc2ccc(-c3ccc(F)cc3)nn12)c1ccoc1	-1%	5%	i	-11%	nt	nt	nt
COc1ccc(N2CCOC3CCN(CCCc4ccccc4)CC3C2=O)cc1 (centres undefined)	?	3%[70.6 µM]	i	?	nt	nt	nt
COCCOc1ncccc1-c1noc([C@@H]2CCCN2Cc2ccc(C(=O)O)cc2)n1	4%[172 µM]	-13%[70.6 µM]	i	-10%[138 µM]	nt	nt	nt
c1ccc(-c2nc3ncccc3[nH]2)cc1	?	0%[70.6 µM]	?	-29%[174 µM]	nt	nt	nt
CN1CCN(c2ccc(-c3cc4c(ccn4C)c(C(=O)NCCC(N)=O)n3)cc2)CC1	71µM*	-3%[70.6 µM]	7.1µM*	79µM*	26%[49.3 µM]	17%[49.3 µM]	14µM*
O=C1c2cnc(-c3ccc(F)cc3)nc2OCCN1Cc1ccc(F)cc1F	?	-11%[70.6 µM]	i	?	nt	nt	nt
O=C(Nc1c(C(=O)O)oc2ccccc12)c1ccc(C(F)(F)F)cc1	nt	nt	nt	nt	15%	9%	9.9µM*
COCC1CN(C)CC12CCN(Cc1ccc(F)c(Cl)c1)CC2 (centres undefined)	?	-18%	i	?	nt	nt	nt
C=CCNC(=O)C1CCCN(S(=O)(=O)c2ccccc2)CCC(=O)NCC1 (centres undefined)	i	-1%	i	-7%	nt	nt	nt
COCCNC(=O)c1ccc(OC2CCN(Cc3cccc4c3OCO4)CC2)c(Cl)c1	?	-11%	i	?	nt	nt	nt
O=C(c1ccnc(-c2ccncc2)c1)N1CCCC1	1%	-6%	i	-3%	nt	nt	nt
CSc1cccc(NC(=O)c2ccc3c(c2)N(C)C2CCCN2C3=O)c1 (centres undefined)	?	-1%	14µM*	-27%	13%	?	?
CC(=O)N1CCC(c2nnc3n2C(C(=O)NCc2ccccc2F)CC3)CC1 (centres undefined)	-12%	nt	nt	-21%	nt	nt	nt
